A selection: hits, their analogues and other compounds. The true share with any hit is near 3.8%.
TGFb inhibitor – qHTS for Inhibitors of TGF-b | HepG2 CAGA-GFP TGF-b/SMAD3 reporter, GFP fluorescence, 18 h; TGF-beta stimulated, 500 pg/mL final | Potency, µM (doses to about 46.1 µM), most hits filed as inhibitors | 410,000 compounds, 1.2% hits | AID 588855, 2011; further: nearly all actives have a fitted effect of over 65% in size
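Using HEPG2 CAGA-GFP reporter cells at 1000 cells/well, we pinned test compounds, stimulated with recombinant TGF-beta (500 pg/mL final) and measured total well GFP after 18 h.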
HepG2 viability – qHTS for Inhibitors of TGF-b: Cytotox Counterscreen. HepG2 CAGA-GFP viability, ATP luminescence, 18 h. Potency, µM (highest dose often 46.1 µM), most hits filed as cytotoxic. 410,000 compounds, 0.76% hits. AID 588856, 2011
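HepG2 CAGA-GFP cells (1000/well, DMEM with 1% FBS) received compound, then TGF-beta at 500 pg/mL final, and were incubated 18 hours at 37 degrees C. Viability was read by CellTiter-Glo luminescence. Media-only wells were set as complete cell-killing and DMSO as no toxicity.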
ATXN2 expr inh – Primary qHTS for Inhibitors of ATXN expression; 360,000 compounds, 0.72% hits; HEK-293 ATXN2-luciferase reporter, luminescence, 24 h; Potency, µM (top dose mostly 57 µM), most hits filed as inhibitors; further: nearly all actives have a fitted effect of over 55% in size
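ATXN2-luciferase reporter cells (luciferase flanked by upstream and downstream ATXN2 gene portions) were treated 24 h at 37 °C with compounds at up to 57 uM. SteadyGlo luminescence gave expression; GF-AFC fluorescence gave viability.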
Nrf2 inh – Nrf2 qHTS screen for inhibitors; A549 ARE-Fluc reporter, luciferase luminescence, 18-24 h; Potency, µM (highest dose often 46 µM), actives largely listed as inhibitors; 360,000 compounds, 2.1% hits; AID 504444, 2011; further: nearly all actives have a fitted effect of over 60% in size
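In this cell-based qHTS, ARE-driven firefly luciferase in A549 cells reports Nrf2 activity; the luminescent signal after BugLite lysis is the measured value, with a prior CellTiter-Fluor read for cell health.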
ATXN viability – Viability Counterscreen for Primary qHTS for Inhibitors of ATXN expression; S2 cells (HEK-293 line with an ATXN2-luciferase reporter) viability, CellTiter-Fluor protease fluorescence, 24 h; Potency, µM (doses to about 56.7 µM), usual class: cytotoxic; 400,000 compounds, 0.49% hits; further: nearly all actives have a fitted effect of over 40% in size
A549 tox – Nrf2 qHTS screen for inhibitors: counterscreen for cytotoxicity; A549 ARE-Fluc cells, CellTiter-Fluor viability, 18-24 h; Potency, µM (titrated, usually from 46 µM), usual class: inhibitors; 390,000 compounds, 0.16% hits; AID 504648, 2011
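A549 ARE_Fluc cells in 5% FBS OPTI-MEM were exposed to compounds in concentration-response for 18-24 h at 37 deg C. Viability was read by CellTiter-Fluor fluorescence (Ex 405/Em 525) after 30 min, before the luciferase read.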
A number is an active result; – = inactive; ? = inconclusive; · = no result given; ! = not confirmed by another sample; [ ] = dose if it differs, or a comment. The call rests on the fitted dose curve; in most records, active means well fitted curve in the direction sought with a large enough effect; inconclusive means small, poorly fitted or top-dose-only effect, or another doubt; inactive means no such curve, though single readings can be large; an effect the other way counts as inactive or inconclusive.

SMILES	TGFb inhibitor	HepG2 viability	ATXN2 expr inh	Nrf2 inh	ATXN viability	A549 tox
N#Cc1ccc(OCC(O)CN2CCN(C(c3ccccc3)c3ccccc3)CC2)cc1 (stereo not drawn)	–	–	–	–	–	–
Cc1ccc(NC(=O)c2cc(S(=O)(=O)NC3CCCCC3)ccc2F)cc1Cl	10µM	10µM	·	·	·	–
O=[N+]([O-])c1ccc(O)c2ncccc12	5.6µM	–	10µM	3.7µM	13µM!	13µM
O=C(Nc1ccsc1C(=O)O)c1ccccc1Cl	–	–	–	–	–	–
Cc1c(C(=O)N(C)Cc2cscn2)sc2ncnc(NC[C@H]3CCc4ccccc4O3)c12	·	·	·	·	–	·
CC(Cc1c[nH]c2ccccc12)C(=O)NCc1ccco1 (stereo not drawn)	–	–	–	?	–	–
Cc1cnc(C)c(-c2cccc3c2OC(CNC(=O)CN2C(=O)c4ccccc4C2=O)C3)n1 (stereo not drawn)	·	·	·	·	–	·
O=C(NCc1ccccc1)N1CCC(n2cnc3cc(F)ccc32)CC1	–	–	–	?	–	–
CCc1ccc2nc3nc(C)cc(C)c3c(N)c2c1	12.6µM	–	?	?	·	–
NS(=O)(=O)c1ccc(NC(=O)CSc2nc3ccccc3n2-c2ccccc2)cc1	–	–	–	?	–	?
O=C1NC[C@@H](Cc2cccc3ccccc23)N(CCc2cc(C(F)(F)F)cc(C(F)(F)F)c2)C1=O	13µM	–	?	–	·	–
Cc1cccc(NC(=O)C2CCN(S(=O)(=O)c3ccc4[nH]c5c(c4c3)CCCCC5)CC2)c1	?	–	·	–	·	–
Cn1c(=O)c2c(nc3n(-c4ccc(O)cc4)c(-c4ccc(Br)cc4)cn23)n(C)c1=O	–	–	–	–	–	–
N#Cc1nc(N2CCCCC2)nc(N2CCOCC2)n1	–	–	?	?	–	–
O=C(Nc1ccc(OC(F)F)c(Cl)c1)C(c1ccccc1)c1ccccc1	22µM	20µM	?	?	–	?
COc1ccc2nc(N(Cc3cccnc3)C(=O)c3ccco3)sc2c1	–	–	·	·	·	–
COc1ccc(Nc2nc(N3CCCC3)c3ccccc3n2)cc1	?	–	28µM	?	?	–
CCCCCCC(=O)N1CCC(c2nc3c(nnn3Cc3ccccc3Cl)c(=O)[nH]2)CC1	?	–	–	–	–	–[1.84 µM]
Cc1cc(Br)ccc1NC(=O)CN(C)C(=O)C1CCN(c2ncnc3sc(C)c(C)c23)CC1	?	–	?	?	?	20.6µM
N=c1ccn2c(n1)O[C@H]1[C@@H](CO)[C@H](O)O[C@H]12	–	–	–	?	–	–
CN(Cc1ccc(C(C)(C)C)cc1)C(=O)C1CCN(C(=O)Nc2ccccc2)CC1	–	–	–	21µM	–	–
N=c1c2c(ncn1Cc1ccco1)Oc1c(ccc3ccccc13)C2c1ccccc1 (stereo not drawn)	–	–	?	–	?	?
COc1ccccc1N1CCN(c2ncnc3c2nc2n3CCCC2)CC1	?	–	?	21µM	?	–
CCOc1ccc(NS(=O)(=O)c2ccc(C(=O)N3CCN(c4ncccn4)CC3)cc2)cc1	–	–	·	16.4µM	–	–
COc1ccc(S(=O)(=O)Nc2cccc(N(C)S(C)(=O)=O)c2)cc1Br	?	–	–	18µM	?	–
COc1cc(Nc2nc3c(S(=O)(=O)c4ccc(C)c(C)c4)nnn3c3ccsc23)cc(OC)c1	–	–	·	–	·	–
COc1ccc(N=c2cc(-c3ccc(OC)cc3)oc3ccccc23)cc1	?	–	?	16.4µM	?	?
Cc1onc(-c2ccccc2)c1C(=O)O/N=C(\N)c1ccc([N+](=O)[O-])o1	13µM	13µM	·	?	?	?
